Bioassay records from PubChem.
Hits are enriched below; roughly 4.1% of the tested compounds scored in any of these assays.
DAX1 inh-1 – DAX1 (NR0B1) inhibition, primary screen; AID 652010; HEK293T StAR-luciferase reporter, SF-1/DAX-1 repression relief; 370,000 tested, 1.1% active; inhibition, % at 6.8 µM;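 active = inhibition above the mean over all tested compounds plus 3 SD, cut at about 3.6% in these data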;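 note: higher inhibition means more luminescence from relief of DAX-1 repression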
ssDAF12 agonist – activators of S. stercoralis DAF-12 nuclear receptor. HEK293 ssDAF-12/GRIP1 lit1-tk-luc reporter, luminescence; % of 3 µM dafachronic acid response. activation, % at 6.8 µM. 370,000 tested, 1% active;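 active = activation above the mean over all tested compounds plus 3 SD, cut at about 0.9% in these data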
DAX1 inh-2 – NR0B1 (DAX1) inhibition; P51843; HEK293 Gal4-DAX1 luciferase reporter, luminescence; inhibition, % at 6.75 µM; 340,000 tested, 0.99% active; AID 504766;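 active = inhibition above the mean over all tested compounds plus 3 SD, cut at about 4.2% in these data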;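 note: inhibition shows as a rise in luminescence from relieved DAX1 repression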
Target sequence (P51843 207-470 limits assumed): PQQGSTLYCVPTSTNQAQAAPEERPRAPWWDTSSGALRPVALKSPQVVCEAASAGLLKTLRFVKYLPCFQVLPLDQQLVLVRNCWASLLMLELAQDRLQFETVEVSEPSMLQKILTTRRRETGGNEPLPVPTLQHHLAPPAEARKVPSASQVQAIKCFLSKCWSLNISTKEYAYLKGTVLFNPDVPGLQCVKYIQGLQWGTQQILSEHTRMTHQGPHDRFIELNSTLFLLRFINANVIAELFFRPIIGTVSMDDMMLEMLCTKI
hgDAF-12 ag – activates the H. glycines DAF-12 receptor ligand-binding domain. 370,000 tested, 1.8% active. AID 687014. activation, % at 6.8 µM. HEK293 GAL4-hgDAF12 UAS-luciferase reporter, agonist luminescence; normalized to butyrate control;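 active = activation above a cutoff set at the mean of all screened compounds plus 3 SD, cut at about 10% in these data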
hcDAF12 agonist – activates DAF-12 receptor from parasite H. contortus | HEK293 hcDAF-12 lit1-tk-luc reporter, luminescence; 0% DMSO, 100% Δ7-dafachronic acid | activation, % at 6.8 µM | 370,000 tested, 1.4% active;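 active = activation above the mean of all tested compounds plus 3 SD, cut at about 5.5% in these data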
A number is an active result; n = inactive; x = not tested or not shown.

SMILES	DAX1 inh-1	ssDAF12 agonist	DAX1 inh-2	hgDAF-12 ag	hcDAF12 agonist
O=C(CC(=O)c1ccccc1)Nc1ccccc1	n	n	4.5	n	n
O=C(c1cc(-c2ccc(F)cc2)on1)N1CCCC1	n	n	n	13	n
Cc1cc(NC(=O)CSc2nc3c(sc4ccccc43)c(=O)n2CCc2ccccc2)n[nH]1	n	n	n	n	n
CC1=C(C(=O)OCC2CCCO2)C(c2coc3ccccc3c2=O)C2=C(CCCC2=O)N1 (configuration not stated)	n	n	4.2	n	n
O=C(CSc1nnc(-c2ccccn2)n1-c1ccc(Cl)cc1)Nc1ccc2c(c1)OCCO2	n	n	x	n	n
CCn1nccc1C(=O)Nc1nccs1	n	n	n	n	n
CN(C)c1ccc(Nc2ccc([N+](=O)[O-])cn2)cc1	n	n	5.4	n	n
c1ccc(OCCNc2ccn3nc(-c4ccccc4)cc3n2)cc1	n	n	x	n	n
CC(=O)NNc1nc2ccccc2s1	n	n	n	n	n
NC(=O)c1ccccc1Nc1nc(NCCO)nc(N2CCCC2)n1	n	n	4.4	n	n
COc1ccc(/C=C/C(=O)Oc2ccc(/C=N/NC(=O)c3ccccc3)cc2)cc1OC	n	n	4.2	n	n
COc1ccc2[nH]c(C(=O)NCCCn3ccnc3)cc2c1	x	x	n	x	x
NC(=O)c1c(NC(=O)c2ccc([N+](=O)[O-])o2)sc2c1CCCC2	n	2.0	n	n	n
O=C1CC(c2ccccc2)Sc2ccccc2N1 (configuration not stated)	n	n	n	n	n
COc1cc(C(=O)N=c2sc3ccccc3n2C)cc(OC)c1OC	n	n	n	n	n
COc1cc(C2NC(=S)NC(C)=C2C(=O)Nc2ccc(C)cc2)ccc1O (configuration not stated)	n	n	n	11	n
COc1ccc(-c2cc(C(=O)NN=C/C(C)=C/c3ccccc3)[nH]n2)cc1	n	n	x	n	n
Cc1ccc(-n2c(C)c(C)c3c(NCCO)ncnc32)cc1	n	n	n	n	n
CC(=O)c1cccc(NC(=S)NC(=O)c2ccccc2Cl)c1	n	n	n	n	n
CC(C)(C)OC(=O)C[C@@H]1C/C=C\C[C@H](CC(=O)NCCO)C(=O)N[C@H](Cc2ccccc2)COC1=O	n	n	n	n	n
Cc1ccc(OCCn2c(=O)n(C)c3ccccc32)cc1	n	n	n	13	n
CC(=O)CC[C@H]1CC[C@]2(CCCN(C(=O)C(C)(C)C)C2)O1	n	2.2	x	n	n
O=C(COC(=O)C12CC3CC(CC(Cl)(C3)C1)C2)Nc1ccccc1	n	n	n	n	n
CN(C)c1ccc(/C=N/NC(=O)c2sccc2-n2cccc2)cc1	n	n	n	11	n
C/C(=N/NC(=O)c1ccc2c(c1)OCO2)c1ccc(Br)s1	n	0.9	n	n	n
SMILES	DAX1 inh-1	ssDAF12 agonist	DAX1 inh-2	hgDAF-12 ag	hcDAF12 agonist
COC(=O)c1cc(=O)c2c([N+](=O)[O-])ccc(OC)c2o1	n	n	4.6	n	n
CC(C)(C)Cc1c(-c2cccc(Cl)c2)nc2ccc(Br)cn12	n	2.1	x	n	n
CCOC(=O)c1c(NC(=S)NCc2ccccc2)sc2c1CCN(C(=O)OCC)C2	n	n	6.0	n	n
C#CCn1c2ccccc2c(=O)n1C(C)CBr (configuration not stated)	n	1.1	x	n	n
CCOC(=O)c1c(-c2ccccc2)cn2c(C)cc(C)nc12	n	n	n	12	n
O=C(Nc1ccccc1)Nc1ccccc1	n	n	n	12	n
CCOC(=O)c1ccc(NC(=O)c2ccccc2)cc1	n	n	n	10.8	n
COC(=O)c1ccc(NC(=O)C[n+]2ccccc2)cc1	n	1.8	n	n	n
CCN(CC(=O)Nc1ccccc1C(F)(F)F)C(=O)c1ccc(N2C(=O)CCC2=O)cc1	n	n	n	n	n
Clc1ccc(-c2cnc(Oc3ccccc3)nc2)cc1	n	n	n	10.8	n
Cn1cccc1C(=O)OCc1cc(-c2ccco2)on1	4.3	n	n	n	n
C[C@@H](NC(=O)c1nc[nH]c1C(=O)N(C)Cc1ccccc1)c1ccccc1	n	n	n	n	n
O=C(Nc1ccc(N2C(=O)CC3(CCCCC3)C2=O)c(Cl)c1)c1ccccn1	x	n	x	n	n
